DT40 TDP1 CPT: growth inhibition of DT40 Tdp1-/-;hTDP1 cells with camptothecin (screen for TDP1 inhibitors). chicken DT40 Tdp1-/-;hTDP1 cells + 20 nM CPT, ATP luminescence, 48 h. Potency, µM (highest dose often 46.2 µM), for the others: at the top dose activity change, negative = growth inhibition, actives largely listed as inhibitors. 12% of 420,000 active. AID 686979; further: nearly all actives have a fitted effect of over 55% in size
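Chicken DT40 Tdp1-/- cells complemented with human TDP1, 400 cells/well, exposed to compounds plus 20 nM camptothecin for at least 48 h at 37 C; viability read as ATP content by CellTiter-Glo luminescence.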
VP16 counter: inhibits Gal4-VP16 luciferase reporter, ROR gamma counter-screen. Drosophila S2 Gal4-VP16 UAS-luciferase, luminescence, 20 h. Potency, µM (doses to about 53.6 µM), inactives show top-dose activity, negative = inhibition, most hits filed as inhibitors. 3.5% of 310,000 active;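 further: Gal4-VP16 expression switched on by copper sulfate through the metallothionein promoter; nearly all actives have a fitted effect of over 50% in size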
ALOX12 inh: ALOX12 (human) lipoxygenase inhibition. P18054. AID 1671190. Potency, µM (doses to about 108 µM), for the others: at the highest dose activity change, negative = inhibition, most hits filed as inhibitors. 1.1% of 580,000 active. purified 12hLO, xylenol orange hydroperoxide absorbance
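Hydroperoxide product was detected by ferrous iron/xylenol orange as the 573 to 405 nm absorbance ratio. Arachidonic acid at 40 uM (final) was turned over for 30 min at room temperature by 150 nM human 12hLO, pH 7.0 Hepes buffer, after 15 min compound preincubation.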
ELG1 DNA repair: inhibitors of ELG1-dependent DNA repair in HEK293T cells; 2.3% of 330,000 active; Potency, µM (series often up to 46.1 µM), for inactives: at the top dose activity change, negative = inhibition, hits mostly inhibitors; AID 504467; HEK293T ELG1-luciferase reporter, luminescence, 16 h; DNA damage induced by 5-fluorouridine; further: nearly all actives have a fitted effect of over 55% in size
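HEK293T cells expressing luciferase-tagged ELG1 (2,000/well) received 5-Fluorouridine plus compound or DMSO for 16 hr at 37 °C. Luciferase was read by ONE-Glo luminescence after 30 min at room temperature.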
DT40 TDP1 no CPT: qHTS for Inhibitors of human tyrosyl-DNA phosphodiesterase 1 (TDP1): qHTS in cells in absence of CPT; DT40 Tdp1-/- hTDP1 cells, no CPT, ATP luminescence, 48 h; Potency, µM (highest dose often 46.2 µM), for inactives: top-dose activity change, negative = growth inhibition, actives largely listed as inhibitors; 15% of 420,000 active; further: nearly all actives have a fitted effect of over 55% in size
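A cellular qHTS used chicken DT40 cells lacking endogenous Tdp1 but carrying stably transfected human TDP1. Compounds were applied without camptothecin, and cell growth kinetics were judged by ATP-dependent luminescence after ≥48 hr.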
RORg inh: inhibitors of mouse ROR gamma transcriptional activity | 5.4% of 310,000 active | Potency, µM (series often up to 53.6 µM), for the others: at the highest dose activity change, negative = inhibition, most hits filed as inhibitors | AID 2551 | P51450 | Drosophila S2 Gal4-RORgamma UAS-luciferase reporter, 20 h; further: nearly all actives have a fitted effect of over 60% in size
Target sequence (P51450 whole entry, looked up, the tested form may be a part): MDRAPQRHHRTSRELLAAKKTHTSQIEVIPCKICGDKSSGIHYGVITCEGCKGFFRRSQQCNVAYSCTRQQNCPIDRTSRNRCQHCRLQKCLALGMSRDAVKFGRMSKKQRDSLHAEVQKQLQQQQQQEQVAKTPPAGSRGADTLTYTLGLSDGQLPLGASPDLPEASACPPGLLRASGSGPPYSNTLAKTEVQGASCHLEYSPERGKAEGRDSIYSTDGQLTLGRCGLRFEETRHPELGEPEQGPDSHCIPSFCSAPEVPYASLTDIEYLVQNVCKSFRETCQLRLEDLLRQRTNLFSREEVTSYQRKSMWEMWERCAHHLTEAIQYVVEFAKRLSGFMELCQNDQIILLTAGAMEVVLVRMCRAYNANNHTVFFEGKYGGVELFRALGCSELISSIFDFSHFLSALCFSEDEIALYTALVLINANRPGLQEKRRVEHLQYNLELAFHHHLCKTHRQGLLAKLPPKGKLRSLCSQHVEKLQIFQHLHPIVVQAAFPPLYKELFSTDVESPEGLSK
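Drosophila S2 cells stably expressing Gal4-DBD/mouse RORγ fusion under metallothionein promoter plus UAS-luciferase; compound 1 h, then 700 uM CuSO4 induction for 20 h at ambient temperature; inhibition read as reduced luminescence.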
* = called active by the depositor; ? = inconclusive; . = no result given. An excerpt weighted towards active compounds, which were near 15% of everything screened. The call rests on the fitted dose curve; in most records, active means well fitted curve in the direction sought with a large enough effect; inconclusive means small, poorly fitted or top-dose-only effect, or another doubt; inactive means no such curve, though single readings can be large; an effect the other way counts as inactive or inconclusive. On the % scale 0 is the no-effect control and ±100 the full control effect; potency means the concentration at half of the fitted maximal effect.

SMILES	DT40 TDP1 CPT	VP16 counter	ALOX12 inh	ELG1 DNA repair	DT40 TDP1 no CPT	RORg inh
C#CCN(CC=C)C(=O)c1ccccc1OC1CCN(C(=O)c2cccnc2)CC1	.	.	11.8%	.	.	.
COc1ccc(-n2nnc(C(=O)OCc3cc(C)ccc3C)c2C)cc1	.	.	84.8%	.	.	.
O=C(O)CCC(=O)N1N=C(c2ccc3c(c2)OCO3)CC1c1ccccc1 (centres undefined)	.	.	16.8%	.	.	.
CCCCC(=O)NC(c1ccco1)c1cc(Cl)c2cccnc2c1O (centres undefined)	?	0.3%	?	15.1%	16.4µM*	-0.1%
Cc1ccc(-c2nc(-c3ccc(F)cc3)no2)cc1	.	.	-46.6%	.	.	.
CCc1ccc2c(c1)C(c1ccc([N+](=O)[O-])cc1)=NNC(c1ccc(Br)cc1)=N2	13µM*	6.9%	2.6%	-1.0%	?	?
CN(C)CCCN(C(=O)CCOc1ccccc1)c1nc2c(F)cccc2s1	5.8µM*	-29.7%	7.3%	12.8%	4.61µM*	8.91µM*
OCC1(Cc2cccc(C(F)(F)F)c2)CCN(Cc2cc(F)cc(F)c2)CC1	?	-11.5%	-20.5%	-14.3%	?	5.4%
O=C(CC1Sc2ccccc2NC1=O)NNc1ccc(Cl)cc1Cl (centres undefined)	?	.	-20.7%	.	?	.
COc1ccc(CN2CCN(C/C=C/c3ccccc3)CC2)c(OC)c1OC	.	.	0.562µM*	.	.	.
COc1ccc(S(=O)(=O)N2CCOC23CCN(S(=O)(=O)c2ccc(F)cc2C)CC3)cc1	?	.	-0.5%	-7.4%	23.1µM*	.
Cc1cc(=O)c2cc(Cl)ccc2[nH]1	5.17µM*	-8.9%	-0.8%	4.4%	5.17µM*	9.1%
COC(=O)C1=C(C)NC(=O)CC1c1ccccc1F (centres undefined)	1.4%	-18.9%	1.2%	-5.3%	-6.2%	9.2%
CCc1ccc(-c2cc(C(F)(F)F)on2)cc1S(=O)(=O)Nc1cc(OC)c(OC)c(OC)c1	.	.	-17.2%	.	.	.
Fc1ccc(-c2cc(-c3nnc4n3CCCCC4)c3ccccc3n2)cc1	-0.2%	11.2µM*	-2.6%	-6.8%	31.3%	?
CN1C(=O)Cc2cc(S(=O)(=O)CCC(=O)NC3CCCCCCC3)ccc21	.	.	-6.1%	.	.	.
CCCNC(=S)NNC(=O)c1cc(C2CC2)nc2ccccc12	?	10µM*	.	-2.5%	-11.2%	11.2µM*
COc1ccc(C(=O)Nc2ccncc2)c(OC)c1	3.2%	2.5%	-19.9%	?	-26.5%	-16.4%
Cc1ccc(C(C(=O)NCc2ccco2)N(C(=O)CNC(=O)c2cccs2)c2c(C)cc(C)cc2C)cc1 (centres undefined)	10.3µM*	-39.6%	5.8%	18.4%	10.3µM*	?
CCn1c(SCC(=O)Nc2ccc3c(c2)c2ccccc2n3CC)nnc1-c1ccco1	-17.3%	0.9%	11.2µM*	?	-7.3%	24.1%
COc1cccc(C2=CC(c3ccccc3O)NC(C)(C)N2)c1 (centres undefined)	12.6µM*	.	.	.	15.8µM*	.
Cc1cccc(CC(=O)N2CCCCC2c2noc(COc3ccc(F)cc3)n2)c1 (centres undefined)	.	.	2.5%	.	.	.
Cc1nnsc1C(=O)N/N=C/c1ccc2ccccc2c1O	1.03µM*	2.82µM*	-11.8%	?	0.82µM*	4.47µM*
CCC(CO)Oc1cc(NCc2ccc(O)cc2)c2ncn(C(C)C)c2c1 (centres undefined)	?	.	-11.3%	?	-15.4%	.

Screens as filed in PubChem BioAssay.
